PubChem BioAssay (NCATS)
Results filed as inconclusive are left out. Activity calls are given as the source filed them. Unless noted, calls follow the shape of the dose curve; as a rule, active = well fitted curve in the direction sought with a large enough effect; inconclusive = small, poorly fitted or top-dose-only effect, or another doubt; inactive = no such curve, though single readings can be large; an effect the other way counts as inactive or inconclusive.

Columns and labels:
[1] = Quantitative High-Throughput drug screen in 47 multiple myeloma cell lines against the NCATS MIPE library collection: UTMC2_PLB cell viability assay (AID 1919868); conditions: CellTiter-Glo ATP luminescence, 48 h; viability (% of DMSO control): at 45.8 µM (top of the series) unless noted; also: nearly all actives have a fitted effect of over 55% in size; also: potency is read from the fitted curve at half-maximal effect
Outline: (§1)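 ATP-based CellTiter-Glo luminescence after 48 h drug exposure (37 °C, 5% CO2) of 500 myeloma cells per well. DMSO-only wells set 100% viability, media-only wells 0%; MIPE 4.0 library added by pin tool.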

[2] = Quantitative High-Throughput drug screen in 47 multiple myeloma cell lines against the NCATS MIPE library collection: PCM6_Riken cell viability assay (AID 1919870); also: nearly all actives have a fitted effect of over 30% in size; also: potency is read from the fitted curve at half-maximal effect
Outline: as §1

[3] = Quantitative High-Throughput drug screen in 47 multiple myeloma cell lines against the NCATS MIPE library collection: OPM2_DSMZ cell viability assay (AID 1919872); also: nearly all actives have a fitted effect of over 30% in size; also: potency is read from the fitted curve at half-maximal effect
Outline: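 Approved and investigational drugs from MIPE 4.0 were added by pin tool to 500 cells per well. After 48 hours at 37C, ATP-based CellTiter-Glo luminescence indicated remaining viability.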

[4] = Quantitative High-Throughput drug screen in 47 multiple myeloma cell lines against the NCATS MIPE library collection: KMS11_JCRBsus cell viability assay (AID 1919873); also: nearly all actives have a fitted effect of over 50% in size; also: potency is read from the fitted curve at half-maximal effect
Outline: as §1

[5] = Quantitative High-Throughput drug screen in 47 multiple myeloma cell lines against the NCATS MIPE library collection: KMS28BM_JCRB cell viability assay (AID 1919874); also: nearly all actives have a fitted effect of over 35% in size; also: potency is read from the fitted curve at half-maximal effect
Outline: as §1

[6] = qHTS drug screen for cell cycle checkpoint inhibitors in PARPi-resistant BRCA-mutant ovarian cancer cell lines. (AID 1963452; calls by dose curve); conditions: PEO1/OlaR viability, CellTiter-Glo luminescence, 96 h, stronger effect = lower value
Outline: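 PEO1, PEO4 and PEO1/OlaR ovarian cancer cells, 600 per well, exposed 96 h at 37C to a dilution series. Viability read by CellTiter-Glo luminescence, normalized to DMSO and empty wells; activity summarized as Z-AUC.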

[7] = qHTS for identification of novel therapeutic agents for treatment of microphthalmiaassociated transcription factor (MiT) renal cell carcinoma (RCC) (AID 1963991); conditions: CellTiter-Glo, 48 h, stronger effect = lower value
Outline: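 Three TFE3-fusion RCC cell lines (UOK109, UOK124, UOK145), 500 cells/well, were exposed to the 1912-compound MIPE 4.0 library for 48 hours at 37 C. Viability was read by CellTiter-Glo luminescence, normalised to DMSO (100%) and empty wells (0%), with 11-concentration curve fits.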

[8] = Quantitative High-Throughput drug screen in 47 multiple myeloma cell lines against the NCATS MIPE library collection: VP6_DJ cell viability assay (AID 1919867); also: potency is read from the fitted curve at half-maximal effect; nearly all actives have a fitted effect of over 40% in size
Outline: as §1

[9] = Quantitative High-Throughput drug screen in 47 multiple myeloma cell lines against the NCATS MIPE library collection: RPMI8226_ATCC cell viability assay (AID 1919871); also: potency is read from the fitted curve at half-maximal effect; nearly all actives have a fitted effect of over 30% in size
Outline: as §1

[10] = qHTS profiling for inhibitors of Plasmodium falciparum proliferation (AID 504749); also: potency is read from the fitted curve at half-maximal effect; nearly all actives have a fitted effect of over 60% in size; conditions: P. falciparum in erythrocytes, SYBR Green DNA, 72 h
Outline: (§2)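 SYBR Green fluorescence of parasite DNA, read after lysis and overnight dark incubation, measured growth over 72 h in erythrocyte culture at 0.3% parasitemia and 2.5% hematocrit. Data normalised to DMSO and 0.29 uM artemisinin, with plate-drift correction.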

[11] = test system: 3D7; test: as above; conditions: P. falciparum in erythrocytes, SYBR Green DNA, 72 h; series mostly up to 28.7 µM
Outline: as §2

[12] = test system: 7G8; test: as above; conditions: P. falciparum in erythrocytes, SYBR Green DNA, 72 h; series mostly up to 28.7 µM
Outline: as §2

[13] = test system: AA1029; test: as above; conditions: P. falciparum in erythrocytes, SYBR Green DNA, 72 h; series mostly up to 28.7 µM
Outline: as §2

[14] = test system: AS120; test: as above; conditions: P. falciparum in erythrocytes, SYBR Green DNA, 72 h; series mostly up to 28.7 µM
Outline: as §2

[15] = test system: ATS189; test: as above; conditions: P. falciparum in erythrocytes, SYBR Green DNA, 72 h; series mostly up to 28.7 µM
Outline: as §2

[16] = test system: ATS95; test: as above; conditions: P. falciparum in erythrocytes, SYBR Green DNA, 72 h; series mostly up to 28.7 µM
Outline: as §2

[17] = test system: C2A; test: as above; conditions: P. falciparum in erythrocytes, SYBR Green DNA, 72 h; series mostly up to 28.7 µM
Outline: as §2

[18] = test system: CP185; test: as above; conditions: P. falciparum in erythrocytes, SYBR Green DNA, 72 h; series mostly up to 28.7 µM
Outline: as §2

[19] = measured here: PEO1 parental Z-AUC

## Clc1cccc(-n2nnnc2NCc2ccccc2Oc2ccccn2)c1Cl
[1]
  Potency: inactive
[2]
  Potency: inactive
[3]
  Potency: inactive
[4]
  Potency: inactive
[5]
  Potency: inactive
[6]
  Z-AUC: -0.248 (inactive)
[6]; [19]
  Z-AUC: -0.502
[6]; measured here: PEO4 Z-AUC
  Z-AUC: 0.0945
[7]; TFE3-RCC UOK109 viability, measured here: UOK109 Z-AUC
  z-score: -0.1
[7]; TFE3-RCC viability, measured here: UOK124 Z-AUC
  z-score: 0.284
[7]; TFE3-RCC viability, measured here: UOK145 Z-AUC
  z-score: -0.372

## Nc1nc(-c2nn(Cc3ccccc3F)c3ncccc23)nc(N)c1N1CCOCC1
[8]
  Potency: 3720 nM (active)
[3]
  Potency: inactive
[5]
  Potency: inactive
[6]
  Z-AUC: -0.481 (inactive)
[6]; [19]
  Z-AUC: -0.352
[6]; measured here: PEO4 Z-AUC
  Z-AUC: -0.594

## CCc1cc2c(cc1N1CCC(N3CCOCC3)CC1)C(C)(C)c1[nH]c3cc(C#N)ccc3c1C2=O
[6]
  Z-AUC: 0.0393 (inactive)
[6]; [19]
  Z-AUC: -0.229
[6]; measured here: PEO4 Z-AUC
  Z-AUC: -0.554

## CCC1=C[C@@H]2CN(C1)Cc1c([nH]c3ccccc13)[C@@](C(=O)OC)(c1cc3c(cc1OC)N(C)[C@@H]1[C@@](O)(C(=O)OC)[C@H](OC(C)=O)[C@]4(CC)C=CCN5CC[C@]31[C@@H]54)C2
[1]
  Potency: 1 nM (active)
[9]
  Potency: 118 nM (active)
[3]
  Potency: 16.6 nM (active)
[4]
  Potency: 8.3 nM (active)
[5]
  Potency: 4.7 nM (active)
[10]; parasite line A
  Potency: 3160 nM (active)
[10]; parasite line B
  Potency: 5010 nM (active)
[11]
  Potency: 3160 nM (active)
[12]
  Potency: 2240 nM (active)
[13]
  Potency: 1580 nM (active)
[14]
  Potency: 1410 nM (active)
[15]
  Potency: 1780 nM (active)
[16]
  Potency: 2000 nM (active)
[17]
  Potency: 1260 nM (active)
[18]
  Potency: 3160 nM (active)

## COc1ccc(CC2SC(=O)NC2=O)cc1C(=O)NCc1ccc(C(F)(F)F)cc1 (stereo not given)
[2]
  Potency: 7430 nM (active)
[5]
  Potency: inactive
[6]
  Z-AUC: 1.34 (inactive)
[6]; [19]
  Z-AUC: 1.11
[6]; measured here: PEO4 Z-AUC
  Z-AUC: 1.12
